The whole screen tested about 410,000 compounds, of which about 5,100 (1.2%) were called active. Another 8% or so got no clear call; they are omitted. The full list was thinned out, with actives kept by preference. A number with no mark means an inactive call. Calls come from the whole dose curve; tested in HEK293T cells.
Assay: High Throughput Screening for Foot and Mouth Disease Virus Antivirals; note: read-out not given here; nearly all actives have a fitted effect of over 45% in size
Conditions: FMDV antiviral cell-based qHTS; series mostly up to 57.9 µM; activity change, negative = inhibition: at the top concentration
% is set by controls: 0 for no effect and ±100 for the full control effect; potency is the fitted concentration of half-maximal effect.

Row | Compound | activity change, negative = inhibition | Potency
1 | O=C(O)C[C@@H]1NC(=O)[C@H](Cc2ccccc2)NC1=O | -7.83% | –
2 | COc1ccc(NC(=O)CSc2nccn2C2CCCC2)cc1OC | -3.75% | –
3 | CC(C)(C)OC(=O)N[C@H](C(=O)OC(C)(C)C)c1ccc(Br)cc1 | 0% | –
4 | Cc1ccc(C(=O)NC2CCN(C(=O)Nc3ccc(F)cc3)CC2)cc1 | 0% | –
5 | CC(=O)Nc1cccc(/C(C)=N/NC(=O)c2c(-c3ccccc3Cl)noc2C)c1 | – | 25.1 µM (active)
6 | COc1cccc(CNC(=O)c2ccc3c(Cl)c4c(nc3c2)CCCC4)c1 | 12.9% | –
7 | Cc1ccc(OC(=O)c2c(C)nn(-c3ccccc3)c2C)cc1 | 36.2% | –
8 | CCc1nccn1S(=O)(=O)c1cc(Br)ccc1Br | -7.35% | –
9 | C/C=C1\C2C=C(C)CC1(N)c1ccc(=O)[nH]c1C2 (configuration not stated) | 6.47% [at 97.4 µM] | –
10 | COc1ccc2c3c1OC1CC(O)C=C[C@@]31CCN(C)C2 (some centres not stated) | -8.42% | –
11 | COc1ccc2[nH]cc(CCNc3ncnc4ccc(-c5ccccc5CN(C)C)cc34)c2c1 | -2.17% | –
12 | Cc1cc(NC(=O)CSc2ncc(C(=O)Nc3ccc(Cl)cc3)c(=O)n2C)no1 | 5.26% | –
13 | Cc1ccccc1C(CC(=O)c1cccs1)C(C#N)C#N (configuration not stated) | – | 11.2 µM (active)
14 | COc1ccc(CCNc2nc3ccc(C)cc3n3cnnc23)cc1OC | -23.1% | –
15 | CC(C)=CCN1CCC2(CCc3ccccc32)CC1 | -6.05% | –
16 | CCN(CC(=O)NC1CCS(=O)(=O)C1)S(=O)(=O)c1ccccc1 (configuration not stated) | -18.6% | –
17 | O=C(CSc1ccccc1F)NC1CCS(=O)(=O)C1 (configuration not stated) | 2.56% | –
18 | COC(C[C@H](O)CC(=O)[C@@H](C)OCc1ccccc1)OC | -7.66% | –
19 | CCN(CC)CCCC(C)n1c2nc(=O)[nH]c(=O)c-2nc2cc(Cl)ccc21 (configuration not stated) | – | 11.2 µM (active)
20 | CCOC(=O)c1[nH]c(C)c(CCC(=O)N2CCN(c3ccccc3)CC2)c1C | -19.3% | –
21 | O=C(CCS(=O)(=O)c1ccc2c(c1)NC(=O)CO2)Nc1cccc(C(F)(F)F)c1 | -28.2% | –
22 | O=C(COC(=O)c1n[nH]c2ccccc12)Nc1ccccc1Br | 54.3% | –
23 | O=C1CCCCC1C(=O)c1ccccc1 (configuration not stated) | -4.76% | –

Row | Compound | activity change, negative = inhibition | Potency
24 | CNS(=O)(=O)c1cccc(C(=O)OCC(=O)N2c3ccccc3NC(=O)C2(C)C)c1 | -4.37% | –
25 | O=C(O)CCc1cccnc1 | -16.2% | –
26 | CC(C)C(N)C(=O)OCCOCn1cnc2c(=O)[nH]c(N)nc21 (configuration not stated) | 33.8% | –
27 | CCCCN(CC(=O)NC(C)(C)C)C(=O)C(=O)Nc1ccc2c(c1)OCCO2 | 30.3% | –
28 | CC(=O)c1cc(CN2CCC(C(=O)Nc3cccc(-c4cscn4)c3)CC2)cs1 | – | 20 µM (active)
29 | CCOC(=O)c1cc(C)nc(S(C)(=O)=O)c1C#N | – | 35.5 µM (active)
30 | O=C(NCc1cccnc1)c1ccc(CS(=O)(=O)c2ccc(Br)cc2)o1 | -5.61% | –
31 | CO[C@H]1C=CO[C@@]2(C)Oc3c(C)c(O)c4c(O)c(c(/C=N/N5CCN(C)CC5)c(O)c4c3C2=O)NC(=O)/C(C)=C\C=C[C@H](C)[C@H](O)[C@@H](C)[C@@H](O)[C@@H](C)[C@H](OC(C)=O)[C@@H]1C | -20.7% | –
32 | CCN(CCCNC(=O)Cn1ncc2c([nH]c3ccccc32)c1=O)c1cccc(C)c1 | -8.64% | –
33 | COC(=O)N1CCC2(CCCN(c3ccncc3)C2)CC1 | -9.77% | –
34 | Cc1ccc(NC(=O)c2ccc(CN3CC(=O)N4CCCCC4C3=O)cc2)c(Cl)c1 (configuration not stated) | 19.8% | –
35 | COC(=O)CC1C(C)(C)C(OC(C)=O)C2CC3=C4CC(=O)OC(c5ccoc5)[C@]4(C)CCC3[C@@]1(C)C2=O (some centres not stated) | -6.11% | –
36 | Cc1ccc(C(=O)NNC(=O)OC(C)(C)C)c(Cl)c1 | 17.1% | –
37 | Nc1nnc(SCC(=O)Nc2ccc3nc(SCC(=O)Nc4ccccc4)sc3c2)s1 | – | 20 µM (active)
38 | COc1ccc(NC(=O)N2CC3(CCN(C(C)=O)CC3)C2)cc1 | -13.1% | –
39 | C/C=C/c1ccc(OCC(=O)OCC(=O)Nc2c(C)nn(-c3ccccc3)c2C)c(OC)c1 | -22.7% | –
40 | OC[C@@H]1CN(Cc2ccncc2)C[C@H](n2cnc3c(N4CCN(c5ccccc5)CC4)ncnc32)O1 | – | 12.6 µM (active)
41 | CC(=O)c1ccc(NC(=O)c2nc3nc(C)cc(C(F)F)n3n2)cc1 | 18.7% | –
42 | Cc1cccc(N2CCN(C(=O)c3cc4c(=O)[nH]c5ccccc5c4n3C)CC2)c1C | – | 31.6 µM (active)
43 | CSc1ccc(C2C(C(=O)Nc3ccccc3)=C(C)Nc3nc4ccccc4n32)cc1 (configuration not stated) | -22% | –
44 | COc1ccc(C(=O)NC2CCCc3c2cnn3-c2cccc(C)c2C)c(OC)n1 (configuration not stated) | – | 17.8 µM (active)
45 | CCOC(=O)CCP(=O)(O)C(O)(c1ccccc1)c1ccccc1 | -8.31% | –
46 | Cn1c(SCc2ccc(F)cc2)nnc1-c1ccncc1 | -6.09% | –

Row | Compound | activity change, negative = inhibition | Potency
47 | COC(C[C@@H]1O[C@@H]1C(=O)[C@H](C)OCc1ccccc1)OC | -10.1% | –
48 | Cc1ccc(CCNC(=O)c2ccc3c(c2)nc2n3CCC(C)C2)cc1 (configuration not stated) | -9.81% | –
49 | CCn1c2ccccc2c2nnc(SCC(=O)O)nc21 | -12.5% | –
50 | COc1ccc(-c2noc(-c3ccc(N4CCN(c5ccccc5)CC4)c([N+](=O)[O-])c3)n2)cc1OC | -12.9% | –
51 | COc1ccc(C2CC(=O)N(Cc3ccccc3C)c3c2c(C)nn3-c2nc(C)cc(C)n2)c(OC)c1 (configuration not stated) | -17.6% | –
52 | CCOc1cccc(=NC2CCCCC2)c2c(C)[nH]c(C)c12 | – | 28.2 µM (active)
53 | O=C(CSc1ncc(CO)n1Cc1ccc(F)cc1)NCc1ccco1 | -18.2% | –
54 | COc1ccc(-c2cc(-c3ccccc3)nc3c2COc2ccc(Cl)cc2-3)cc1 | -22.2% | –
55 | COc1ccccc1CNC(=O)C(=O)NCC(c1cccs1)S(=O)(=O)c1cccs1 (configuration not stated) | -28.5% | –
56 | CN(CC(=O)Nc1cccc(C(F)(F)F)c1)S(=O)(=O)c1cccs1 | -0.475% | –
57 | c1ccc2c(Nc3ccncc3)nc(-c3ccc4c(c3)OCO4)nc2c1 | -9.03% | –
58 | CCCCSc1[nH]c(=O)c(C(=O)OCC)cc1C#N | 5.15% | –
59 | Cc1cc(C)cc(Oc2nc3c(C)cccn3c(=O)c2/C=C(\C#N)C(=O)NC2CCS(=O)(=O)C2)c1 (configuration not stated) | – | 22.4 µM (active)
60 | CCN1CCN(C(c2ccc(C)cc2)c2c(O)cc(C)n(Cc3ccco3)c2=O)CC1 (configuration not stated) | -29.2% | –
61 | CCOC(=O)C(=Cc1ccccc1)C(=O)c1ccccc1 | – | 8.91 µM (active)
62 | Cc1ccc2nc(-c3ccc(C)c(NC(=O)Cc4ccccc4)c3)oc2c1 | -20.8% | –
63 | Cc1cccc2nc(-c3ccc(Cl)s3)c(Nc3ccc4c(c3)OCCO4)n12 | 42.3% | –
64 | Cc1ccc(CN2COc3cc(C)c4c(oc(=O)c5ccccc54)c3C2)cc1 | -6.49% | –
65 | Cn1c(=O)c2c(nc(OCc3cccnc3)n2Cc2ccccc2)n(C)c1=O | -27% | –
66 | CC(=O)Nc1cccc(OCC(=O)/C=C2\N(C)c3ccccc3C2(C)C)c1 | – | 25.1 µM (active)
67 | Cc1cc(C)cc(CN2CCc3nnc(C(NS(C)(=O)=O)C(C)C)n3CC2)c1 (configuration not stated) | 2.42% | –

— PubChem BioAssay AID1159524 (National Center for Advancing Translational Sciences (NCATS), 2015)
